Among all 310,000 compounds or so, about 14,000 (4.5%) showed an effect of 50% or more. The effect is printed as a negative number. The list comes from a sample in which strong results are over-represented; it also holds similar structures and randomly drawn compounds.
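Note: peak tail current of the secondary pulse compared with the same well before compound.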

The target of the experiment is human ether-à-go-go-related gene (hERG) potassium channel (human, UniProt Q12809). In words: primary screen, population patch clamp on CHO cells stably expressing hERG; higher = less effect of the substance.
Chain of human ether-à-go-go-related gene (hERG) potassium channel (Q12809 whole entry, looked up): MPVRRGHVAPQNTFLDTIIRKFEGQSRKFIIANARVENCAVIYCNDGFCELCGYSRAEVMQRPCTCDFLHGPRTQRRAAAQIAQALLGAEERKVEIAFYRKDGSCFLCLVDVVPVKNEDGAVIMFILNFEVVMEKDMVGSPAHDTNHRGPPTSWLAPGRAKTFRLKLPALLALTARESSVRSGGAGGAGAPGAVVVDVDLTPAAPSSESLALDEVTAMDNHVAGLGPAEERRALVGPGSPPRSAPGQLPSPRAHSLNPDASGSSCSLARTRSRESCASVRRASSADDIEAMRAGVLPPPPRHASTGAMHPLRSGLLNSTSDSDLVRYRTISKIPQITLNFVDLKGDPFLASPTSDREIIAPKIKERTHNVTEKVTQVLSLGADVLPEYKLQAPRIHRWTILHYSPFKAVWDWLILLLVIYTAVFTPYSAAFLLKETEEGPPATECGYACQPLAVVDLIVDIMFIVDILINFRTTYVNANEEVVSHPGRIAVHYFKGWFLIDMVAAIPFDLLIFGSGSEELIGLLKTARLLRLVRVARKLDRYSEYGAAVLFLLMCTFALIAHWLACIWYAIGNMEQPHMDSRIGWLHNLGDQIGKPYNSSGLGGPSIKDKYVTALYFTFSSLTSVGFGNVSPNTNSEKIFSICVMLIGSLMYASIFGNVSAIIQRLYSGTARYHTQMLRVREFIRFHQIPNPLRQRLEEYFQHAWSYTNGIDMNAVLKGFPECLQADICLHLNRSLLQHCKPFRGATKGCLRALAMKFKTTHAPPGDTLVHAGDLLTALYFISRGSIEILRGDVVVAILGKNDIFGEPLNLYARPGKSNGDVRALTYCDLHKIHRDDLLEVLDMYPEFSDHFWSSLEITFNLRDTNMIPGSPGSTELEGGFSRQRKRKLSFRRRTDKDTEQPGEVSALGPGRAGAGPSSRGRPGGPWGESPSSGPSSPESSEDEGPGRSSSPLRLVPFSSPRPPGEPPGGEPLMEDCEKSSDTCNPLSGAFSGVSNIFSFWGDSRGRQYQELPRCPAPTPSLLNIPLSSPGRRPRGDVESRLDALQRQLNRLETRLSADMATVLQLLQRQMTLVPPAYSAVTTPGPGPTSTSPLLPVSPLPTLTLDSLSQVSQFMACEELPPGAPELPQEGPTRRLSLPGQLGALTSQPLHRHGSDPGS
As to `COc1ccc(OC)c(/C=N/n2c(COc3ccccc3)n[nH]c2=S)c1`, the “hERG current change (%, negative = inhibition) at 10uM” value came out at 12.2%.

As to `O=C(NC1CCN(c2ncccn2)CC1)c1ccccc1F`, the “hERG current change (%, negative = inhibition) at 10uM” value is reported as 18.6%.

For `COc1ccc(NC(=O)CSCC(=O)N(C)CC(=O)Nc2c(C)cccc2C)cc1`, the “hERG current change (%, negative = inhibition) at 10uM” value was found to be -0.574%.

As for `COc1ccc(NC(=O)CN2CCN(S(=O)(=O)c3ccc(Cl)cc3)CC2)cc1Cl`, the “hERG current change (%, negative = inhibition) at 10uM” value is listed as -0.308%.

On to `CC1(C)C(=O)Nc2ccccc2N1C(=O)COc1ncnc2c(Cl)cc(Cl)cc12`, for which the “hERG current change (%, negative = inhibition) at 10uM” value is recorded as -9.51%.

In the case of `CC(C)CCn1c(=O)c2ccccc2n2c(=S)[nH]nc12`, the “hERG current change (%, negative = inhibition) at 10uM” value was 18.2%.

As to `CCOC(=O)c1[nH]ncc1[C@@H]1C[C@H]2CN(Cc3cccc(Cl)c3)C(=O)[C@]23CCCN13`, the “hERG current change (%, negative = inhibition) at 10uM” value was determined as -27.4%.

On to `CCC(C)N(C(=O)CN1C(=O)NC2(CCc3ccccc32)C1=O)C1CCS(=O)(=O)C1` (stereo not shown), for which the “hERG current change (%, negative = inhibition) at 10uM” value is -3.41%.

With `O=C(OCC(=O)N1CCN(C(=O)c2ccco2)CC1)c1cc(-c2cccc(Br)c2)nc2ccccc12`, the “hERG current change (%, negative = inhibition) at 10uM” value was -19.6%.

`Cn1c(=O)[nH]c(=O)c2c1nc(CN1CCN(Cc3ccccc3)CC1)n2CC(N)=O`: the “hERG current change (%, negative = inhibition) at 10uM” value turned out to be 7.32%.

With `COc1ccc(S(=O)(=O)N2CCN(CC(=O)Nc3ccc(F)c(F)c3)CC2)cc1`, the “hERG current change (%, negative = inhibition) at 10uM” value was -66.4%.

For the molecule `N#C/C(=C/c1ccncc1)c1nc2ccccc2s1`, the “hERG current change (%, negative = inhibition) at 10uM” value came to 2.23%.

`CCOC(=O)c1ccc(NC2c3ccccc3C(=O)N2c2cccnc2)cc1` (stereo not shown): the “hERG current change (%, negative = inhibition) at 10uM” value was -57%.

As to `COc1ccc(/C=N/NC(=O)c2ccc(NC(=O)c3ccccc3Br)cc2)cc1`, the “hERG current change (%, negative = inhibition) at 10uM” value was 6.43%.

`CC(=O)NCCn1c(SCC(=O)NCc2ccco2)nc2ccccc2c1=O`: the “hERG current change (%, negative = inhibition) at 10uM” value was -23.9%.

Regarding `COc1ccc(N(C(=O)c2cccnc2)S(=O)(=O)c2cc(OC)ccc2OC)cc1`, the “hERG current change (%, negative = inhibition) at 10uM” value is on record as -21.8%.

On to `CCOC(=O)c1[nH]c2ccc(OC)cc2c1NC(=O)c1nonc1C`, for which the “hERG current change (%, negative = inhibition) at 10uM” value is 6.27%.

Regarding `CCOC(=O)C(=CNc1ncccc1C)C(=O)OCC`, the “hERG current change (%, negative = inhibition) at 10uM” value is on record as 1.51%.

Regarding `CN(Cc1nc2ccccc2c(=O)[nH]1)C(=O)COc1ccccc1Cc1ccccc1`, the “hERG current change (%, negative = inhibition) at 10uM” value is listed as -43.3%.

With `Cc1cc(C)c(Cn2ncn(-c3ccc(Br)cc3)c2=O)c(C)c1`, the “hERG current change (%, negative = inhibition) at 10uM” value is reported as 19.4%.

In the case of `CC(=O)N1CCN(C(=O)COC(=O)COc2ccc(C#N)cc2)CC1`, the “hERG current change (%, negative = inhibition) at 10uM” value was 4.54%.

As to `Cc1ccc2c(c1)C1CN(C)CCC1N2C(=O)COc1ccccc1F` (stereo not shown), the “hERG current change (%, negative = inhibition) at 10uM” value is given as -4.18%.

Regarding `O=C(O)C(=O)O.O=S(=O)(c1ccc(Cl)cc1)N1CCN(Cc2ccncc2)CC1`, the “hERG current change (%, negative = inhibition) at 10uM” value is reported as -51.5%.

Regarding `CCCc1cc(=O)oc2cc(OCc3cc(OC)c(OC)c(OC)c3)c(Cl)cc12`, the “hERG current change (%, negative = inhibition) at 10uM” value was 17.4%.

Take `CCCc1nc(SCc2cccnc2)c2c(=O)n(C)c(=O)n(C)c2n1`: the “hERG current change (%, negative = inhibition) at 10uM” value is -57.3%.

As for `CCOc1ccc2nc3c(cc2c1)CN(CCOC)C(=NC)S3.Cl`, the “hERG current change (%, negative = inhibition) at 10uM” value is on record as 11.2%.

With `O=C(C1=C[C@H](c2ccc(C(F)(F)F)cc2)C[C@H](OCc2ccc(CO)cc2)O1)N1CCN(Cc2ccc3c(c2)OCO3)CC1`, the “hERG current change (%, negative = inhibition) at 10uM” value worked out at -19.5%.

Turning to `Cc1ccc(NC(=O)c2ccc(Cl)cc2[N+](=O)[O-])nc1`, the “hERG current change (%, negative = inhibition) at 10uM” value is 6.4%.

In the case of `COc1ccc(NC(=O)CN2CCN(C3c4ccccc4-c4ccccc43)CC2)c(OC)c1`, the “hERG current change (%, negative = inhibition) at 10uM” value was determined as -10.5%.

As to `O=C(Nc1ccccc1N1CCN(C(=O)c2ccc(Cl)cc2)CC1)c1cccc([N+](=O)[O-])c1`, the “hERG current change (%, negative = inhibition) at 10uM” value was -75%.

As for `O=C(c1ccc(Cl)cc1)c1ccc(OCC(O)CN2CCOCC2)cc1` (stereo not shown), the “hERG current change (%, negative = inhibition) at 10uM” value was -19.7%.

In the case of `CCOc1ccc(NC(=O)CN(C)C(=O)C2CCN(C(=O)c3ccc(Cl)cc3)CC2)cc1OCC`, the “hERG current change (%, negative = inhibition) at 10uM” value is on record as -48.1%.

On to `Cn1cccc1-c1cc(C(=O)N/N=C/c2cccc(O)c2)[nH]n1`, for which the “hERG current change (%, negative = inhibition) at 10uM” value is listed as -7.31%.

Take `CCOc1ccc(OCC(=O)Nc2ccc(S(=O)(=O)Nc3cc(C)nc(C)n3)cc2)cc1`: the “hERG current change (%, negative = inhibition) at 10uM” value is given as 16.4%.

Regarding `O=C(/C=C/c1ccccc1)N1CCC(c2ccccc2)C1` (stereo not shown), the “hERG current change (%, negative = inhibition) at 10uM” value was -57.6%.

For `CCN1CCN(C(=O)CCNC(=O)Cn2ccc3ccccc3c2=O)CC1`, the “hERG current change (%, negative = inhibition) at 10uM” value worked out at 13.9%.

As for `O=C(CCCOc1ccccc1)N1CCN(c2ccccn2)CC1`, the “hERG current change (%, negative = inhibition) at 10uM” value was -8.9%.

Take `COc1ccc2ccccc2c1CN(C)Cc1ccccc1.O=C(O)C(=O)O`: the “hERG current change (%, negative = inhibition) at 10uM” value is -51.7%.

For the molecule `CCOc1ccc(N(CC(=O)NCc2ccc(OC)cc2)C(=O)CCC(=O)Nc2nccs2)cc1`, the “hERG current change (%, negative = inhibition) at 10uM” value turned out to be 8.55%.

Take `COc1cc2c(C(=O)N3CCN(C)CC3)c(C)n(C)c2cc1Br`: the “hERG current change (%, negative = inhibition) at 10uM” value is listed as -9.17%.

For `O=c1cc(N2CCc3ccccc3C2)[nH]c(=O)n1-c1ccc(Cl)cc1`, the “hERG current change (%, negative = inhibition) at 10uM” value was 3.07%.

Regarding `COc1ccc(CN(C)C(=O)c2cccc(Oc3ccccc3)c2)c(OC)c1OC`, the “hERG current change (%, negative = inhibition) at 10uM” value is listed as -20.6%.

Take `O=C(NCc1cn2ccsc2n1)c1c(F)cccc1Cl`: the “hERG current change (%, negative = inhibition) at 10uM” value stood at 7.32%.

The values are drawn from PMC4336329 (PLoS ONE, 2015).
